This note sets out measurements from PubChem BioAssay.

SMILES strings stand for the structures. Calls of active or inactive are those of the source.

Assay [1] deals with Human papillomavirus type 1a protein E7 (residues 44-93). As to the kind of experiment: small molecules binding HPV E7 44-93 – biochemical, small-molecule microarray, residues 44-93, 635 nm fluorescence, primary screen (AID 1108).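 Further: E7 fragment applied at 1 µg/mL in TBST for 1 h at 4 C; score combines spot fluorescence with its signal to noise ratio.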 The following applies: fluorescence 635 nm, higher = more signal.
The nature of assay [2]: hepatitis C replication reporter changes, two-sided – Huh7 cells, luciferase reporter, HCV replication inhibitor project, primary screen (AID 1109).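 Further: huh7 hepatoma cells harbouring a luciferase neomycin HCV replicon reporter; luciferase luminescence as measure of HCV replicon replication; test concentration not given here.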 The following applies: Huh7 HCV replicon luciferase reporter, 48 h; higher = more signal.
Assay [3] deals with Left-right determination factor 2 (Homo sapiens) (UniProt O00292). As to the kind of experiment: small molecules binding LEFTY2 protein – biochemical, small-molecule microarray, 635 nm fluorescence scan, primary screen (AID 1110). The following applies: higher = more signal.
Assay [4] addresses Calmodulin-1 (Homo sapiens) (UniProt P0DP23). As to the kind of experiment: small molecules binding calmodulin-1 with EGTA – biochemical, small-molecule microarray, Cy5-labelled CALM1, profiling panel (AID 1111).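 Further: labelled calmodulin applied in Tris saline Tween buffer holding calcium plus EGTA and DTT.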 The following applies: Cy5-CALM1 binding fluorescence, higher = more signal.
For assay [5] the target is unchanged. As to the kind of experiment: small molecules binding Ca-loaded calmodulin-1 – biochemical, small-molecule microarray, Cy5-labelled CALM1, plus calcium, artefact control for SMM control-protein annotation, profiling panel (AID 1112).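 Further: score merges spot fluorescence with signal to noise from triplicate slides.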 The following applies: Cy5-CALM1 binding fluorescence, higher = more signal.
The nature of assay [6]: probe aWnt5a binding to arrayed compounds – biochemical, biotinylated probe, 635/667 nm fluorescence, primary screen (AID 1113).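 Further: score merges 667 nm fluorescence intensity with signal-to-noise per printed feature.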 The following applies: small-molecule microarray, higher = more signal.
The nature of assay [7]: probe aShh binding to arrayed compounds – biochemical, biotinylated probe, 635/667 nm fluorescence, primary screen (AID 1114).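 Further: probe is biotin-labelled aShh protein from a stem cell growth factor screen; measures binding of labelled protein to compounds printed on the slide; score merges feature fluorescence at 667 nm with signal-to-noise.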 The following applies: small-molecule microarray, higher = more signal.
A short description of assay [8]: probe aNog binding to arrayed compounds – biochemical, biotinylated probe, 635/667 nm fluorescence, primary screen (AID 1115).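 Further: probe is biotinylated aNog protein used at 0.15 µg/mL for 1 h at 4 C; z-score combines 667 nm fluorescence of each spot with its signal to noise.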 The following applies: small-molecule microarray, higher = more signal.
Assay [9] concerns the target Torsin-1A-interacting protein 1 (Homo sapiens) (UniProt Q5JTV8). As to the kind of experiment: compound microarray binding of lysate hLAP1 – cell lysate, small-molecule microarray, COS7 lysate, 635/667 nm fluorescence, primary screen (AID 1116). The following applies: 635 nm fluorescence, higher = more signal.
The target in assay [10] is Alpha-bungarotoxin (Bungarus multicinctus) (UniProt P60615). As to the kind of experiment: compounds binding labelled alpha-BTX control protein – biochemical, small-molecule microarray, Alexa647 label, 635/667 nm fluorescence, artefact control for SMM control protein annotation, profiling panel (AID 1117). The following applies: alpha-BTX-A647 binding fluorescence, higher = more signal.

In assay [11] the target is Albumin (Bos taurus) (UniProt P02769). As to the kind of experiment: compounds binding labelled BSA control protein – biochemical, small-molecule microarray, Alexa647 label, 635/667 nm fluorescence, artefact control for SMM control protein annotation, profiling panel (AID 1118).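 Further: score merges 667 nm emission intensity and signal-to-noise per printed compound spot.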 The following applies: BSA-A647 binding, fluorescence 635 nm, higher = more signal.
Assay [12] can be described thus: probe aXIP binding to arrayed compounds – biochemical, NeuroSMM set, 635/667 nm fluorescence, primary screen (AID 1119).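 Further: probe is the protein aXip251-270 applied at 1 µg/mL to compound-printed slides; binding of probe to printed compounds measured as 667 nm fluorescence plus signal to noise.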 The following applies: small-molecule microarray, higher = more signal, called active from +8 up or from −8 down.
Assay [13] in a line: probe aNOTCH3 binding on compound microarray – biochemical, small-molecule microarray, 635/667 nm fluorescence, primary screen (AID 1120).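 Further: probe is a biotin-tagged antibody raised against NOTCH3 rather than NOTCH3 protein; score merges spot fluorescence near 667 nm with spot signal to noise.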 The following applies: higher = more signal.
Assay [14] in a line: probe aNOTCH2 binding on compound microarray – biochemical, small-molecule microarray, 635/667 nm fluorescence, primary screen (AID 1121).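 Further: score merges feature fluorescence read at 667 nm with its signal to noise.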 The following applies: higher = more signal.
For assay [15], the target named is Carbonic anhydrase 2 (Homo sapiens) (UniProt P00918). As to the kind of experiment: compounds binding carbonic anhydrase 2 – biochemical, small-molecule microarray, Alexa647-labelled CAII, profiling panel (AID 1122). The following applies: CAII-A647 binding fluorescence, higher = more signal.
Assay [16] can be described thus: COS7 lysate on small-molecule microarray, probe aHis, 635 nm (AID 1123).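 Further: z-score combines 667nm fluorescence intensity with signal-to-noise per printed compound spot.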 The following applies: COS7 cell lysate, fluorescence, higher = more signal.
Assay [17] is described as follows: probe aLAP1 signal on lysate-treated microarray – cell lysate, small-molecule microarray, COS7 lysate, primary screen (AID 1124).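 Further: lysate comes from COS7 cells expressing LAP1 and is applied at 0.3 µg/mL; score merges spot fluorescence near 667 nm with signal-to-noise over triplicate slides.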 The following applies: probe aLAP1, fluorescence, higher = more signal.
Assay [18] concerns Sam68 (KHDRBS1). As to the kind of experiment: compounds binding KHDRBS1 protein – biochemical, small-molecule microarray, 635 nm fluorescence, primary screen (AID 1125).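 Further: score merges 667 nm channel intensity with signal to noise over triplicate slides.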 The following applies: higher = more signal.
The subject of assay [19] is Chordin-like protein 2 (CHRDL2). Briefly: compounds binding chordin-like 2 – biochemical, small-molecule microarray, 635 nm fluorescence, primary screen (AID 1126).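 Further: printed compound slides probed with Chrdl2 protein at 4 µg/mL for 1 h at 4 C; score merges 667 nm emission intensity with signal to noise over three replicate slides.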 The following applies: fluorescence 635 nm, higher = more signal.
The target in assay [20] is Concanavalin-A (Canavalia ensiformis) (UniProt P02866). As to the kind of experiment: compounds binding concanavalin A lectin – biochemical, small-molecule microarray, Alexa647 label, 635 nm, artefact control for SMM control protein annotation, primary screen (AID 1127).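 Further: z combines 667 nm emission intensity with signal-to-noise across three replicate slides.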 The following applies: ConA-A647 binding fluorescence, higher = more signal.
Concanavalin-A (Canavalia ensiformis), sequence (P02866 whole entry, looked up): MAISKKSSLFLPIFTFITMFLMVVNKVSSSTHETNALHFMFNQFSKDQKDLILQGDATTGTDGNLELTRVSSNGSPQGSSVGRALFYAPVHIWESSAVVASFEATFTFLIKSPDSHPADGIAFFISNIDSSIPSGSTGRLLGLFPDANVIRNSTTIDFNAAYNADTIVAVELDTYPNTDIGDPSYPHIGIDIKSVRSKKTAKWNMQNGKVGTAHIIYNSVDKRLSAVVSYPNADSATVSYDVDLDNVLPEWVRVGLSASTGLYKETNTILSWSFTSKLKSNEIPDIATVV

Left-right determination factor 2 (Homo sapiens), sequence (O00292 whole entry, looked up): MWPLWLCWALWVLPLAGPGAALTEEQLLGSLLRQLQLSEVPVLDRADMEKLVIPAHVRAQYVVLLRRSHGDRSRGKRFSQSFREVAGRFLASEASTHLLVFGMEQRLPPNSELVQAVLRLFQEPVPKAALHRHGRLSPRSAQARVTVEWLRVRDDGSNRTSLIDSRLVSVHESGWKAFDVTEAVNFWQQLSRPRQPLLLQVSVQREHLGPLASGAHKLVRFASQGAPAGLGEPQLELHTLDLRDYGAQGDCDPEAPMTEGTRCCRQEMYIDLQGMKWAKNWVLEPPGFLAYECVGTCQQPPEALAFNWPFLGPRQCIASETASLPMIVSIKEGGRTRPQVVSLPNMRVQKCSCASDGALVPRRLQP
Alpha-bungarotoxin (Bungarus multicinctus), sequence (P60615 whole entry, looked up): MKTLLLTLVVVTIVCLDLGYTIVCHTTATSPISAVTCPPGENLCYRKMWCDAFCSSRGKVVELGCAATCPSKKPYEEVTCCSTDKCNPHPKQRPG
Albumin (Bos taurus), sequence (P02769 whole entry, looked up): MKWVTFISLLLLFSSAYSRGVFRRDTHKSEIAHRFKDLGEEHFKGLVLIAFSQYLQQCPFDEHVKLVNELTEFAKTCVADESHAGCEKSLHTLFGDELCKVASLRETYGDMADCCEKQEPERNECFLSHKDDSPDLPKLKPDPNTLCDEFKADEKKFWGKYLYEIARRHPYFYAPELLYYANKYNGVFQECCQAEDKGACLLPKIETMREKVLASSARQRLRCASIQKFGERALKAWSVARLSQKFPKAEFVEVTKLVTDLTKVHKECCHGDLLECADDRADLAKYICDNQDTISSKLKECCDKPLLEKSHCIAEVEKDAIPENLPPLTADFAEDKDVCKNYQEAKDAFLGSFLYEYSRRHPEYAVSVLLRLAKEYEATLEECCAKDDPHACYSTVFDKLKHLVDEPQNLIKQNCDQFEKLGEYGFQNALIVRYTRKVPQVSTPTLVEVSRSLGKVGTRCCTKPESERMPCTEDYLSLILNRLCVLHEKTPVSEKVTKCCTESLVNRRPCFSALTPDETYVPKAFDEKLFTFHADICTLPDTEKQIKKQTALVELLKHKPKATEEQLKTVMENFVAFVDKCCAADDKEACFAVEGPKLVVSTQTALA
Torsin-1A-interacting protein 1 (Homo sapiens), sequence (Q5JTV8 whole entry, looked up): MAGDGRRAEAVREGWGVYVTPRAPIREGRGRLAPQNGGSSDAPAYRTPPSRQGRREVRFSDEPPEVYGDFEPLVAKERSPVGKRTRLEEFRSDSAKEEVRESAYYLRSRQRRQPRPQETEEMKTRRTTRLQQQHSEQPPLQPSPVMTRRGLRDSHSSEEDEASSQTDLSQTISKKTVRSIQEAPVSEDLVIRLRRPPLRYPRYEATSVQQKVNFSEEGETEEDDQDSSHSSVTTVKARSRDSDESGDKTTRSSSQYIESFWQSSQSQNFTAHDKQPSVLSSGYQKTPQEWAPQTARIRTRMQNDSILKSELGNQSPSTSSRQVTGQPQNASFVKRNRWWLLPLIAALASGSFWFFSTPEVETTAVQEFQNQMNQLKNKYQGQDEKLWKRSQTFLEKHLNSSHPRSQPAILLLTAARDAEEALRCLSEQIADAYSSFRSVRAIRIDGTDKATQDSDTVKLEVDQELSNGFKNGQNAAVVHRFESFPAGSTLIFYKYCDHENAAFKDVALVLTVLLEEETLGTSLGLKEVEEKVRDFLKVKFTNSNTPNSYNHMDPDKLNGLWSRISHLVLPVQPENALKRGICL

On to `C=C(COC)/C(=C/C[C@@H](OC(C)=O)c1ccccc1OCCO)c1cc(C(=O)OC)ccc1OC`, for which the composite z-score is 1.3 in [1]; -0.145 in [3]; -0.249 in assay [4]; -0.808 in [5]; -0.1 in assay [6]; 0.0469 in assay [7]. Further, the composite z-score is 0.0502 in assay [8]; 1.46 in assay [9]; 0.324 in assay [10]; 0.27 in assay [11]; 0.213 in [13]; -0.122 in [14]. Besides, the composite z-score in assay [15] was 0.388; in assay [16], 0.283; in assay [17], 0.0845; in assay [18], 0.844; in assay [19] it was -0.183; in assay [20], 0.369. Besides, in assay [2], the z-score is -2.3. Also, in [12], the composite Z-score is 1.02 (inactive).

On to `C=CCC(OC(C)=O)[C@@H]1[C@@H](N(Cc2cccc3ccccc23)C(=O)c2ccc(-c3ccccc3)cc2)c2cc(OCCCO)ccc2N1C(=O)c1ccc2ccccc2n1` (stereo not given in full), for which the composite z-score in [1] was 0.237; in assay [3], 0.258; in assay [4] it was 0.249; in assay [5], 0.979; in assay [6] it was -0.0685; in [7], 0.158. Besides, the composite z-score is -0.278 in [8]; 0.529 in assay [9]; -0.0098 in [10]; 0.192 in assay [11]; 0.119 in assay [13]; -0.0639 in [14]. Besides, the composite z-score in assay [15] is 0.0528; in assay [16], 0.181; in assay [17] it was 0.649; in [18], 0.464; in assay [19], 0.41; in assay [20], -0.288. The z-score in assay [2] amounted to 0.15. Also, the composite Z-score in assay [12] was -0.0401 (inactive).

Regarding `[N-]=[N+]=NCc1ccccc1C[C@]1(C(=O)NCc2ccccc2)N=C(c2ccc(OCCCO)cc2)O[C@H]1c1ccccc1CN=[N+]=[N-]`, the composite z-score in [1] was 1.42; in [3], -0.578; in assay [4], 1.36; in assay [5] it was 0.533; in assay [6], 0.0474; in assay [7] it was 0.338. Moreover, the composite z-score in assay [8] was -0.0439; in assay [9] it was 1.9; in assay [10], 1.87; in assay [11], 0.735; in assay [13], 0.192; in assay [14] it was 0.0522. Besides, the composite z-score in assay [15] was 0.727; in assay [16], 2.67; in [17], 0.478; in [18] it was 0.839; in [19], -0.324; in [20], 0.958. Also, the z-score in assay [2] is -2.3. Also, the composite Z-score in assay [12] is 0.597 (inactive).

Consider `C=C(/C(=C/C[C@H](OC(=O)c1ccncc1)c1ccccc1OCCO)c1cc(C(=O)OC)ccc1OC)C(C)C`, for which the composite z-score in assay [1] was 1.03; in assay [3] it was 0.255; in assay [4], -0.23; in [5] it was -0.587; in [6], 0.132; in assay [7], 0.0639. Further, the composite z-score in assay [8] was -0.194; in [9], 0.0538; in [10], 1.42; in assay [11], 0.407; in assay [13] it was -0.0288; in assay [14], -0.102. Moreover, the composite z-score in assay [15] was 0.453; in [16] it was 0.537; in assay [17], -0.0576; in assay [18], 1.06; in assay [19], 0.33; in [20], 0.737. Besides, the z-score in assay [2] was -2.96. Moreover, the composite Z-score in [12] is -0.104 (inactive).

Regarding `CCOC(=O)C[C@H]1[C@H](OC(=O)c2cc3ccccc3oc2=O)[C@@H](NC(=O)C2CCCCC2)c2cc(OCCCO)ccc2N1C(=O)Cc1ccc(OC)cc1`, the composite z-score in assay [1] is 0.612; in [3], 0.304; in assay [4], 0.126; in [5], -0.182; in assay [6] it was 0.0633; in assay [7], 0.42. Also, the composite z-score is 0.23 in assay [8]; 0.404 in assay [9]; 0.25 in assay [10]; 0.259 in assay [11]; 1.41 in assay [13]; -0.0111 in [14]. Moreover, the composite z-score in assay [15] is 0.51; in assay [16] it was 0.988; in assay [17] it was 0.319; in [18] it was 0.736; in assay [19] it was 0.328; in assay [20] it was -0.146. The z-score in assay [2] was -0.938. For the same molecule, in assay [12], the composite Z-score was 0.127 (inactive).
